This is an account of results in PubChem BioAssay (EPA / NIEHS).

As usually defined, the AC50 is the midpoint of the concentration-response curve, whichever way the signal moves.

Structures are written as SMILES. Active and inactive are the calls of the source. Rule for the calls: active = hit-call score of the fitted dose curve at least 0.9, where 1 is the maximum; inactive = score below 0.9.

What all share (conditions): mRNA level, 48 h; actives raise or lower the signal
Read-out in test [1]: Broad substrate specificity ATP-binding cassette transporter ABCG2 (Homo sapiens) (UniProt Q9UNQ0)
The test can be described thus: LTEA_HepaRG_ABCG2: Life Technologies and Expression Analysis (LTEA) Assay for ABC Transporter (ABCG2) using HepaRG (AID 2283465). Summed up:
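ABCG2 transcript was quantified by TaqMan qRT-PCR against three housekeeping genes in HepaRG cells. Cells were treated in duplicate for 48 h across an 8-point half-log series up to 100 uM, with 0.5% DMSO vehicle. Gain or loss versus DMSO was fit.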

Read-out in test [2]: ATP-citrate lyase (ACLY), ACLY (gene 47)
The test can be described thus: LTEA_HepaRG_ACLY: Life Technologies and Expression Analysis (LTEA) Assay for ATP-citrate lyase (ACLY) using HepaRG (AID 2283466). The gist of the method: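 ACLY mRNA quantified by qRT-PCR on Fluidigm arrays against three housekeeping genes, after 48 h chemical treatment of HepaRG cells (top concentration 100 uM, half-log steps, 0.5% DMSO vehicle). Up- or down-regulation fitted relative to DMSO.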

Read-out in test [3]: Peroxisomal acyl-coenzyme A oxidase 1 (ACOX1) gene, ACOX1 (gene 51)
The test can be described thus: LTEA_HepaRG_ACOX1: Life Technologies and Expression Analysis (LTEA) Assay for Peroxisomal acyl-coenzyme A oxidase 1 (ACOX1) gene using HepaRG (AID 2283467). The gist of the method: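 ACOX1 transcript levels were quantified by TaqMan qRT-PCR against three housekeeping genes after 48 h chemical exposure of differentiated human HepaRG cells. Exposure used eight half-log steps topping at 100 uM, 0.5% DMSO vehicle, in duplicate. Bidirectional curve fits were made relative to DMSO.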

Read-out in test [4]: Alkaline Phosphatase, Placental (ALPP) gene, ALPP (gene 250)
The test can be described thus: LTEA_HepaRG_ALPP: Life Technologies and Expression Analysis (LTEA) Assay for Alkaline Phosphatase, Placental (ALPP) gene using HepaRG (AID 2283468).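 For AC50: differentiated human HepaRG liver cells in serum-free induction medium.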 The gist of the method: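 qRT-PCR readout of ALPP mRNA (Fluidigm TaqMan), normalized to ACTB/GAPDH/POLR2A, after 48 h chemical exposure of HepaRG cells; 8-point half-log series, top 100 uM, 0.5% DMSO vehicle. Bidirectional curve fit versus DMSO baseline.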

Read-out in test [5]: Bcl-2 (BAD) gene, BAD (gene 572)
As to the kind of experiment: LTEA_HepaRG_BAD: Life Technologies and Expression Analysis (LTEA) Assay for Bcl-2 (BAD) gene using HepaRG (AID 2283469). The gist of the method:
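Read-out: qRT-PCR of BAD mRNA, normalized to three housekeeping genes. Human HepaRG cultures got 48 h chemical exposure in 0.5% DMSO, duplicate eight-point half-log series topping at 100 uM. Gain or loss of signal fitted versus DMSO vehicle.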

Read-out in test [6]: Bcl-2 (BAX) gene, BAX (gene 581)
As to the kind of experiment: LTEA_HepaRG_BAX: Life Technologies and Expression Analysis (LTEA) Assay for Bcl-2 (BAX) gene using HepaRG (AID 2283470). Summed up:
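Cells were thawed, plated for 48 h, moved to serum-free induction medium and dosed for 48 h (highest concentration 100 uM, half-log steps, 0.5% DMSO). Total RNA was then analysed for BAX expression by qRT-PCR.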

Read-out in test [7]: adenosine kinase (ADK) gene, ADK (gene 132)
As to the kind of experiment: LTEA_HepaRG_ADK: Life Technologies and Expression Analysis (LTEA) Assay for adenosine kinase (ADK) gene using HepaRG (AID 2283471). Summed up: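 Read-out is ADK transcript level measured by qRT-PCR and normalised to three housekeeping genes. Cells are human HepaRG, dosed for 48 h at up to 100 uM in 0.5% DMSO. Gain or loss of signal is fitted against DMSO controls.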

Read-out in test [8]: Alpha-fetoprotein (AFP) gene, AFP (gene 174)
As to the kind of experiment: LTEA_HepaRG_AFP: Life Technologies and Expression Analysis (LTEA) Assay for Alpha-fetoprotein (AFP) gene using HepaRG (AID 2283472). The gist of the method: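 Chemicals were tested on differentiated HepaRG cells for 48 hours at eight concentrations up to 100 uM, with 0.5% DMSO as vehicle. AFP expression was then quantified by qRT-PCR and analyzed for gain or loss relative to DMSO.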

Read-out in a further test: BCL2L11 (gene 10018)
The test can be described thus: LTEA_HepaRG_BCL2L11: Life Technologies and Expression Analysis (LTEA) Assay for Bcl-2 (BCL2L11) gene using HepaRG (AID 2283473). The gist of the method:
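HepaRG, 48 h exposure, 8-pt half-log series from 100 uM in 0.5% DMSO, duplicates; qRT-PCR (Fluidigm TaqMan) for BCL2L11, housekeeping-normalized; bidirectional curve fit relative to DMSO baseline.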

Read-out in test [9]: Apolipoprotein A-V (APOA5) gene, APOA5 (gene 116519)
The test can be described thus: LTEA_HepaRG_APOA5: Life Technologies and Expression Analysis (LTEA) Assay for Apolipoprotein A-V (APOA5) gene using HepaRG (AID 2283474). The gist of the method: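 HepaRG, 48 h chemical exposure in serum-free induction medium, 8-pt half-log series (top 100 uM), 0.5% DMSO vehicle, duplicates. Readout: APOA5 mRNA by qRT-PCR, housekeeping-normalized; bidirectional fit vs DMSO baseline.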

Read-out in test [10]: Apoptosis regulator Bcl-2 (Homo sapiens) (UniProt P10415)
The test can be described thus: LTEA_HepaRG_BCL2: Life Technologies and Expression Analysis (LTEA) Assay for Bcl-2 gene using HepaRG (AID 2283475). The gist of the method:
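Plated human HepaRG cells are exposed to test chemicals for 48 h across eight concentrations from 100 uM downward in half-log steps (0.5% DMSO). BCL2 expression is then measured by qRT-PCR with housekeeping normalisation and fitted bidirectionally against vehicle.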

Read-out in the next test: Caspase-3 (Homo sapiens) (UniProt P42574)
As to the kind of experiment: LTEA_HepaRG_CASP3: Life Technologies and Expression Analysis (LTEA) Assay for cysteine-aspartic acid protease (CASP3) using HepaRG (AID 2283477). Summed up: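 HepaRG, 48 h exposure, 8 conc. (top 100 uM, half-log steps, duplicate), 0.5% DMSO vehicle; qRT-PCR of CASP3 transcript, housekeeping-normalised (ACTB/GAPDH/POLR2A); bidirectional curve fit vs DMSO baseline.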

Read-out in test [11]: Cytochrome P450 (CYP24A1), CYP24A1 (gene 1591)
As to the kind of experiment: LTEA_HepaRG_CYP24A1: Life Technologies and Expression Analysis (LTEA) Assay for Cytochrome P450 (CYP24A1) using HepaRG (AID 2283478). The gist of the method:
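qRT-PCR read-out: CYP24A1 transcript levels normalized to three housekeeping genes, bidirectional curve fits against 0.5% DMSO baseline. Human HepaRG cells treated 48 h with chemicals at eight concentrations from 100 uM in half-log steps.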

Read-out in test [12]: Cytochrome P450 (CYP1A2), CYP1A2 (gene 1544)
As to the kind of experiment: LTEA_HepaRG_CYP1A2: Life Technologies and Expression Analysis (LTEA) Assay for Cytochrome P450 (CYP1A2) using HepaRG (AID 2283479). The gist of the method: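 HepaRG, 48 h exposure, top 100 uM, half-log 8-pt, 0.5% DMSO vehicle, duplicates. Readout: TaqMan qRT-PCR of CYP1A2 mRNA, housekeeping-normalized (ACTB/GAPDH/POLR2A). Gain/loss fit relative to DMSO baseline.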

Read-out in test [13]: Cytochrome P450 (CYP2B6), CYP2B6 (gene 1555)
The test can be described thus: LTEA_HepaRG_CYP2B6: Life Technologies and Expression Analysis (LTEA) Assay for Cytochrome P450 (CYP2B6) using HepaRG (AID 2283481). Summed up: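 Read-out is CYP2B6 mRNA by TaqMan qRT-PCR, normalized to three housekeeping genes and fitted bidirectionally against 0.5% DMSO baseline. Human HepaRG cells received test chemicals for 48 h, top concentration 100 uM, half-log dilutions.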

Read-out in test [14]: Cytochrome P450 2C19 (Homo sapiens) (UniProt P33261)
The test can be described thus: LTEA_HepaRG_CYP2C19: Life Technologies and Expression Analysis (LTEA) Assay for CYP2C19 using HepaRG (AID 2283482). The gist of the method: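 HepaRG, 48 h chemical exposure, 8-pt half-log series from 100 uM in 0.5% DMSO, duplicates. Readout: CYP2C19 mRNA by TaqMan qRT-PCR, housekeeping-normalized. Bidirectional fit vs DMSO baseline; phenobarbital 1mM as induction control.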

Read-out in a further test: CYP2C8 (gene 1558)
The test can be described thus: LTEA_HepaRG_CYP2C8: Life Technologies and Expression Analysis (LTEA) Assay for CYP2C8 using HepaRG (AID 2283483). The gist of the method:
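CYP2C8 expression measured by TaqMan qRT-PCR and normalized to three housekeeping genes. HepaRG cultures were treated for 48 h with an eight-point half-log series topping at 100 uM, vehicle 0.5% DMSO, duplicates; fitted both directions against DMSO.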

Chain of Caspase-3 (Homo sapiens) (P42574 whole entry, looked up): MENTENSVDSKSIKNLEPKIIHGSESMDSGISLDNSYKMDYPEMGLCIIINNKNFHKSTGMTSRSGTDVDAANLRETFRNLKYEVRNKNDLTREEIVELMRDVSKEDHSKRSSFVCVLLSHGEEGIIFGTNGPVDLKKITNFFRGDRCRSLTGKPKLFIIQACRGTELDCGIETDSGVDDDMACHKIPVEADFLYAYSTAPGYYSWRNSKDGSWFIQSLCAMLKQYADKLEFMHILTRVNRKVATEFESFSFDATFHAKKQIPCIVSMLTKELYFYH
Chain of Apoptosis regulator Bcl-2 (Homo sapiens) (P10415 whole entry, looked up): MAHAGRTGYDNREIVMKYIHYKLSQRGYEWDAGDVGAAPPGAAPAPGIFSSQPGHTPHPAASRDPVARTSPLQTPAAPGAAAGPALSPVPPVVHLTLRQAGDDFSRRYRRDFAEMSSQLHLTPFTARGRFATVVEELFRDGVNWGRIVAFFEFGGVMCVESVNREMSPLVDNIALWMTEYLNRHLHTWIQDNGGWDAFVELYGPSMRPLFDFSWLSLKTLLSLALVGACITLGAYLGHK
Chain of Broad substrate specificity ATP-binding cassette transporter ABCG2 (Homo sapiens) (Q9UNQ0 whole entry, looked up): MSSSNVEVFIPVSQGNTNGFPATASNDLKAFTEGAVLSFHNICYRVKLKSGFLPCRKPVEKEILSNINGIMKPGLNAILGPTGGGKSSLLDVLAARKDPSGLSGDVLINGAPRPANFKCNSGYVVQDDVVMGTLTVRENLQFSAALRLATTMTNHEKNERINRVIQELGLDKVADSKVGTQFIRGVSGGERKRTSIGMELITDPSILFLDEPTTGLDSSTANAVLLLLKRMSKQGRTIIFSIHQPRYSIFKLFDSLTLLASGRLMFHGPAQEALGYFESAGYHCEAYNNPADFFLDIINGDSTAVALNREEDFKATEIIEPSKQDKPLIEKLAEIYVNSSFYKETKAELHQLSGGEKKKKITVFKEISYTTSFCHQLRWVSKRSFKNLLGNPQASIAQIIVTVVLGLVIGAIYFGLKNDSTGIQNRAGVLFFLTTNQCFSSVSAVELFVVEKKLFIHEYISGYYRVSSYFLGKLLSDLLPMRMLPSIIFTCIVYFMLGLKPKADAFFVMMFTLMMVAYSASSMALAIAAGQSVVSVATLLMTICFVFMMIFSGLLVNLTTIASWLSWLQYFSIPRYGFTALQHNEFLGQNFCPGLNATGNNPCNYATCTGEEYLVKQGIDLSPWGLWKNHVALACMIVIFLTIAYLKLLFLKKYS
Chain of Cytochrome P450 2C19 (Homo sapiens) (P33261 whole entry, looked up): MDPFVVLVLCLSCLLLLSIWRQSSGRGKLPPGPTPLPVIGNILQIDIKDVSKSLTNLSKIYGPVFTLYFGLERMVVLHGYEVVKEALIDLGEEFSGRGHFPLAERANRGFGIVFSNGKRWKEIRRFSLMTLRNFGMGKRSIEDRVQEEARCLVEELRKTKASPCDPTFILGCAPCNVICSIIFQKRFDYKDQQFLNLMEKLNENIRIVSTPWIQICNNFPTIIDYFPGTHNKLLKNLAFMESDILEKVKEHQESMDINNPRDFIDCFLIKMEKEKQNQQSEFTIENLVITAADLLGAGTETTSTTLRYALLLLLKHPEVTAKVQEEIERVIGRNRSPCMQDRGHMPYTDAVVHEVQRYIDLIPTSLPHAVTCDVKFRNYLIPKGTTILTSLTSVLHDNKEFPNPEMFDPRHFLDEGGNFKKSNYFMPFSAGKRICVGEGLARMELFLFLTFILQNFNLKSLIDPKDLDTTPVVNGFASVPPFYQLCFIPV

As for `CCOC(=O)NCCOc1ccc(Oc2ccccc2)cc1`, the AC50 was 78 µM (active) in test [1]; 50 µM (active) in test [4]; 83.5 µM (active) in [8]; 85.8 µM (active) in [9]; 82.1 µM (active) in [10]; 84.5 µM (active) in [12]. For the same molecule, the AC50 was 81.4 µM (active) in test [13], 81.6 µM (active) in test [14] and 81.1 µM (active) with CYP2C8 (gene 1558). Also, the molecule was classed as inactive (in [2]; in [3]; in test [5]; in [6]; in test [7]; with BCL2L11 (gene 10018)). Moreover, the call (with Caspase-3 (Homo sapiens); in [11]) was inactive.

As for `CC(=O)[C@H]1CC[C@H]2[C@@H]3CCC4=CC(=O)CC[C@]4(C)[C@H]3CC[C@]12C`, the AC50 in test [1] was 12.5 µM (active); in test [2], 83.2 µM (active); in test [3], 75.8 µM (active); in [4], 30 µM (active); in test [6], 27 µM (active); in [7], 88.7 µM (active). Also, the AC50 in test [8] was 24.4 µM (active); with BCL2L11 (gene 10018), 12.8 µM (active); in [9], 34 µM (active); in test [10], 23 µM (active); in [12], 25.4 µM (active); in [13], 32.6 µM (active). Also, the AC50 is 39.6 µM (active) in test [14] and 37.2 µM (active) with CYP2C8 (gene 1558). The outcome (in [5]; with Caspase-3 (Homo sapiens); in test [11]) was inactive.

For the molecule `CCCCOC(=O)C(C)Oc1ccc(Oc2ccc(C(F)(F)F)cn2)cc1` (stereo not drawn), the call in test [1], in test [2], in [3], in test [4], in [5] and in test [6] was inactive. The call (in [7]; in test [8]; with BCL2L11 (gene 10018); in test [9]; in test [10]; with Caspase-3 (Homo sapiens)) was inactive. In addition, the molecule was classed as inactive (in test [11]; in [12]; in test [13]; in [14]; with CYP2C8 (gene 1558)).

As for `CC(C)CCCCCCc1ccc(O)cc1`, the molecule was classed as inactive in [1], in test [3], in test [4], in test [5], in [6] and in [7]. Moreover, the result (in test [8]; with BCL2L11 (gene 10018); in [9]; in [10]; in the test with Caspase-3 (Homo sapiens); in test [11]) was inactive. Further, the molecule was classed as inactive (in test [12]; in test [13]; in [14]; with CYP2C8 (gene 1558)).

For `COCCO`, the call in test [1], in [2], in test [3], in [4], in test [5] and in test [6] was inactive. Besides, the result (in [7]; in [8]; with BCL2L11 (gene 10018); in test [9]; in test [10]; with Caspase-3 (Homo sapiens)) was inactive. The call (in test [11]; in test [12]; in [13]; in test [14]; with CYP2C8 (gene 1558)) was inactive.

On to `CCCCC(CC)COC(=O)c1ccccc1C(=O)O` (stereo not drawn), for which the molecule was classed as inactive in test [1], in test [2], in [3], in test [4], in [5] and in test [6]. The molecule was called inactive (in [7]; in test [8]; with BCL2L11 (gene 10018); in [9]; in test [10]; with Caspase-3 (Homo sapiens)). The result (in test [11]; in test [12]; in test [14]; with CYP2C8 (gene 1558)) was inactive. The AC50 in test [13] was 29.1 µM (active).

On to `CCCCOC(=O)[C@@H](C)Oc1ccc(Oc2ccc(C(F)(F)F)cn2)cc1`, for which the molecule was called inactive in [1], in [2], in test [3], in test [4], in [5] and in [6]. For the same molecule, the molecule was classed as inactive (in [7]; in test [8]; with BCL2L11 (gene 10018); in test [9]; in [10]; in the test with Caspase-3 (Homo sapiens)). In addition, the molecule was classed as inactive (in test [11]; in test [12]; in test [13]; in test [14]; in the test with CYP2C8 (gene 1558)).
